In PubChem BioAssay:
For some of these results: Results with a measured potency or affinity are listed apart. The source made the active and inactive calls. Unless noted, no rule for the calls is given here.

Columns and labels:
[1] = antimalarial activity against Dd2 strain (AID 2302;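 active = growth inhibition above 50% at the single 2 µM test dose, taken to imply half-maximal potency below 2 µM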;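 also: 0% = DMSO untreated growth and 100% = chloroquine plus artemisinin killed control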); details: P. falciparum Dd2 in RBCs, LDH growth readout, 72 h; at 2 µM; active compounds read high
[2] = HepG2 cytotoxicity, primary screen, cytotoxicity control for P. falciparum antimalarial project, cell-based, ATP luminescence (AID 2303;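 active = inhibition above 50%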;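 also: 0% = DMSO wells and 100% = digitonin-killed cells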); details: HepG2 viability, 24-48 h, at 10 µM, active compounds read high
[3] = molecular target: L-lactate dehydrogenase (Plasmodium falciparum (isolate CDC / Honduras)) (UniProt Q27743); assay: PfLDH activity inhibition – cell lysate, 3D7 strain, counter-screen for P. falciparum growth inhibition project (AID 2304);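 also: 0% = vehicle and 100% = reference inhibitor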; details: P. falciparum 3D7 crude extract, LDH APAD/NBT absorbance; at 2 µM; active compounds read high
L-lactate dehydrogenase (Plasmodium falciparum (isolate CDC / Honduras)), sequence (Q27743 whole entry, looked up): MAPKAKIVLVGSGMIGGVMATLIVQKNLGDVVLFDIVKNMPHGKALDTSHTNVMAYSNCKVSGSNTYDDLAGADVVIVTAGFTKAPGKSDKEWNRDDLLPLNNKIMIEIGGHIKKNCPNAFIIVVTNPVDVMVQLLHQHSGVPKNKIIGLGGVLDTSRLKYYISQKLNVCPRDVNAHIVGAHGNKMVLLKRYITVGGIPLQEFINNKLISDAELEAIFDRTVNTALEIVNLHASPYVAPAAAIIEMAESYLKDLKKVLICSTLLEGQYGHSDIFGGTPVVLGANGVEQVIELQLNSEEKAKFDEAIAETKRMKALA

[4] = inhibition of 3D7 malaria parasite growth – strain 3D7 (AID 2306);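 also: 0% = DMSO wells and 100% = chloroquine plus artemisinin control wells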; details: P. falciparum 3D7 erythrocytic growth, LDH absorbance, 72 h; at 2 µM; active compounds read high
[5] = molecular target: Calcium-dependent protein kinase 1 (Plasmodium falciparum (isolate 3D7)) (UniProt P62344); assay: PfCDPK1 kinase inhibitors, biochemical, TCAMS library (AID 1159585; cut-off not given, nearly all actives have IC50 up to about 0.98 µM;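 also: inhibitors leave more ATP so luminescence rises with inhibition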); details: recombinant PfCDPK1, Kinase-Glo ATP depletion luminescence
Calcium-dependent protein kinase 1 (Plasmodium falciparum (isolate 3D7)), sequence (P62344 whole entry, looked up): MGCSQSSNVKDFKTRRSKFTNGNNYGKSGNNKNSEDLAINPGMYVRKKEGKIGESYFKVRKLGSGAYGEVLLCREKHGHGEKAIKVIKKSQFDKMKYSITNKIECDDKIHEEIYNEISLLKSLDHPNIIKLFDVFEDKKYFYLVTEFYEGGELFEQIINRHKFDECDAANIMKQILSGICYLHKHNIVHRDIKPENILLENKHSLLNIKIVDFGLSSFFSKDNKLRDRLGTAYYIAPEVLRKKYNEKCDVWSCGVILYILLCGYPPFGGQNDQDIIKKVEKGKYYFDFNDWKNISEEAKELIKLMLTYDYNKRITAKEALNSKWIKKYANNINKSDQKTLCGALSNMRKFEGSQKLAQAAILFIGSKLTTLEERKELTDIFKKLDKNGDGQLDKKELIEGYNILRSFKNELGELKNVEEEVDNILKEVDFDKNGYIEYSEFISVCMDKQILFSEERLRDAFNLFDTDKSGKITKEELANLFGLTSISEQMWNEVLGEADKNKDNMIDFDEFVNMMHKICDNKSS

[6] = molecular target: Plasmodium falciparum protein kinase 6 (PK6, PF3D7_1337100) (UniProt Q8IDW1); assay: PfPK6 kinase inhibitors, biochemical, TCAMS library (AID 1159586); details: recombinant PfPK6, Kinase-Glo ATP depletion luminescence
Plasmodium falciparum protein kinase 6 (PK6, PF3D7_1337100), sequence (Q8IDW1 1-305): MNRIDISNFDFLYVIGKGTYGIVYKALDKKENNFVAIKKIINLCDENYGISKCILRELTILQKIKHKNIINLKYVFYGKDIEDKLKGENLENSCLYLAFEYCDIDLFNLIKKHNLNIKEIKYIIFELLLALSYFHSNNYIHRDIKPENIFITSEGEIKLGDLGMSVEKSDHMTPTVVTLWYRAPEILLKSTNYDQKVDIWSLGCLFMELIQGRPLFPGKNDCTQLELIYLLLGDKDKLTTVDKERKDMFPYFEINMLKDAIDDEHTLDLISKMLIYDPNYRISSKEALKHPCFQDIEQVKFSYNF

[7] = molecular target: Protein kinase 7 (PK7), Plasmodium falciparum 3D7 (PF3D7_0213400) (UniProt Q7YTF7); assay: inhibition of Plasmodium PK7 catalytic activity – biochemical, TCAMS antimalarial set, Kinase-Glo luminescence (AID 1159587); details: recombinant PfPK7, Kinase-Glo ATP depletion luminescence
Protein kinase 7 (PK7), Plasmodium falciparum 3D7 (PF3D7_0213400), sequence (Q7YTF7 1-343): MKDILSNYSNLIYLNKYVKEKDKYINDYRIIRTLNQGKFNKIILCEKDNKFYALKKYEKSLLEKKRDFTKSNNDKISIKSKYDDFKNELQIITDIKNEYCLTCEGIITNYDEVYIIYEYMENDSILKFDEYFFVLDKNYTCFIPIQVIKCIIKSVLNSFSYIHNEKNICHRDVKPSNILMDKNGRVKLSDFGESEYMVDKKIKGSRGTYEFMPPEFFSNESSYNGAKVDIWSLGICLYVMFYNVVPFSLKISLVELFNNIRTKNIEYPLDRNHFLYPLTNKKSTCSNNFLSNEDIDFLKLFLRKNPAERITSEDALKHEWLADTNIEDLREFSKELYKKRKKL

[8] = molecular target: Calcium-dependent protein kinase 4 (Plasmodium falciparum (isolate 3D7)) (UniProt Q8IBS5); assay: PfCDPK4 kinase inhibitors, biochemical, TCAMS library (AID 1159588; cut-off not given, nearly all actives have IC50 up to about 0.91 µM); details: recombinant PfCDPK4, Kinase-Glo ATP depletion luminescence
Calcium-dependent protein kinase 4 (Plasmodium falciparum (isolate 3D7)), sequence (Q8IBS5 whole entry, looked up): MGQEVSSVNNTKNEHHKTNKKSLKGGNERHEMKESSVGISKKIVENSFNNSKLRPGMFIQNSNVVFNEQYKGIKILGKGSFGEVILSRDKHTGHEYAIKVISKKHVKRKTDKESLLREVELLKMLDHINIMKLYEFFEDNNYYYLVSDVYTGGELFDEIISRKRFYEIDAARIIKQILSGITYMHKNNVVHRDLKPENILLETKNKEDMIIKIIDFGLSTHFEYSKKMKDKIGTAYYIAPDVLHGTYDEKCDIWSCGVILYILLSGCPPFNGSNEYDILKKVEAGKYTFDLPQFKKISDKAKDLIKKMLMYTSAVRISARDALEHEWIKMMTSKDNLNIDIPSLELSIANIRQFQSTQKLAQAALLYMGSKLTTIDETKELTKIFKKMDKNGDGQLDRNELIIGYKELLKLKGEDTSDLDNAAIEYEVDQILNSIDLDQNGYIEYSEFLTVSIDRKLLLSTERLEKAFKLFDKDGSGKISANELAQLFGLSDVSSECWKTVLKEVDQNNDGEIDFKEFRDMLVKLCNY

C=CCN(C(=O)c1ccc(Cl)c([N+](=O)[O-])c1)c1nc(-c2ccccc2)cs1
inactive: inhibition [2] -13% | inhibition [3] -6% | outcome [5] | outcome [6] | outcome [7] | outcome [8]
active: growth inhibition [1] 99% | growth inhibition [4] 100%

O=C(/C=C/c1ccc(Cl)c(Cl)c1)NCCCCCCN1CCN(C(=O)Nc2ccc(C(F)(F)F)cc2)CC1
inactive: growth inhibition [1] 44% | inhibition [2] 42% | inhibition [3] -1% | outcome [5] | outcome [6] | outcome [7] | outcome [8]
active: growth inhibition [4] 100%

c1ccc2[nH]c(-c3ccc(-c4ccc(CNC5CC5)cc4)s3)nc2c1
active: growth inhibition [4] 91%
inactive: growth inhibition [1] 19% | inhibition [2] 25% | inhibition [3] -7% | outcome [5] | outcome [6] | outcome [7] | outcome [8]

COc1ccc(-c2cc3nc4c(c(NCCCn5ccnc5)n3n2)CCCC4)cc1
inactive: inhibition [2] 5% | inhibition [3] -2% | outcome [5] | outcome [6] | outcome [7] | outcome [8]
active: growth inhibition [1] 74% | growth inhibition [4] 95%

COC1CCC(C(=O)Nc2ccc(-c3cccc(-c4nc5ccc(C(F)(F)F)cc5[nH]4)c3)cc2)CC1 (stereo not given)
active: inhibition [2] 69% | growth inhibition [4] 85%
inactive: growth inhibition [1] 48% | inhibition [3] -2% | outcome [5] | outcome [6] | outcome [7] | outcome [8]

CC(C)=CCN1CCC(C(=O)Nc2ccc(-c3nc4ccccc4[nH]3)cc2)CC1
inactive: growth inhibition [1] -1% | inhibition [2] -2% | inhibition [3] -3% | outcome [5] | outcome [6] | outcome [7] | outcome [8]
active: growth inhibition [4] 95%

CN1C[C@@H](c2ccccc2)c2cc(O)c(CN3CCCCC3)cc2C[C@H]1Cc1ccccc1
active: growth inhibition [1] 99% | growth inhibition [4] 99%
inactive: inhibition [2] -6% | inhibition [3] -8% | outcome [5] | outcome [6] | outcome [7] | outcome [8]

N#Cc1ccc(N2CCN(Cc3ccc(-c4ccc(-c5nc6ccccc6[nH]5)s4)cc3)CC2)nc1
inactive: inhibition [2] 17% | inhibition [3] 2% | outcome [5] | outcome [6] | outcome [7] | outcome [8]
active: growth inhibition [1] 63% | growth inhibition [4] 99%

CN1CCN(Cc2cccc(-c3ccc4c(Nc5ccc(Oc6ccccc6)cc5)ccnc4c3)c2)CC1
active: growth inhibition [1] 100% | growth inhibition [4] 101%
inactive: inhibition [2] 41% | inhibition [3] 6% | outcome [5] | outcome [6] | outcome [7] | outcome [8]

Cc1[nH]c2ccccc2c(=O)c1-c1ccc(Cl)cc1
active: growth inhibition [1] 91% | growth inhibition [4] 93%
inactive: inhibition [2] -1% | inhibition [3] 2% | outcome [5] | outcome [6] | outcome [7] | outcome [8]

CCCC(C)Nc1nc(C)cc(N[C@@H](Cc2ccccc2)C(=O)Nc2ccc(OC)cc2)n1 (stereo not given in full)
active: growth inhibition [1] 72% | growth inhibition [4] 100%
inactive: inhibition [2] 24% | inhibition [3] -1% | outcome [5] | outcome [6] | outcome [7] | outcome [8]

CNC(=O)c1cnc(Nc2ccc(OCC(O)CN(C)C)cc2)nc1Nc1cccc(Br)c1 (stereo not given)
inactive: inhibition [3] -5% | outcome [5] | outcome [6] | outcome [7] | outcome [8]
active: growth inhibition [1] 100% | inhibition [2] 68% | growth inhibition [4] 102%

Cc1sc2nc(CSc3ccccc3)nc(N3CCN(CC(=O)N4CCCC4)CC3)c2c1C
active: growth inhibition [1] 69% | growth inhibition [4] 91%
inactive: inhibition [2] 19% | inhibition [3] 2% | outcome [5] | outcome [6] | outcome [7] | outcome [8]

Cc1cccc2[nH]c(-c3ccc(-c4cccc(NC(=O)C(C)CN5CCN(C)CC5)c4)cc3)nc12 (stereo not given)
active: growth inhibition [1] 51% | growth inhibition [4] 98%
inactive: inhibition [2] 5% | inhibition [3] 3% | outcome [5] | outcome [6] | outcome [7] | outcome [8]

COc1cc(NC(=O)/C=C/c2cccc3cc[nH]c23)ccc1OCCN(C(C)C)C(C)C
active: growth inhibition [1] 51% | growth inhibition [4] 99%
inactive: inhibition [2] 11% | inhibition [3] 5% | outcome [5] | outcome [6] | outcome [7] | outcome [8]

COC(=O)C(=O)c1c(-c2ccccc2)c(-c2ccc(OC)c(OC)c2)c2c3cc(OC)c(OC)cc3ccn12
inactive: inhibition [2] 2% | inhibition [3] -1% | outcome [5] | outcome [6] | outcome [7] | outcome [8]
active: growth inhibition [1] 89% | growth inhibition [4] 97%

O=C(Nc1cccc(-c2ccc(NCCCN3CCCC3)nc2)c1)c1ccccc1
inactive: growth inhibition [1] 21% | inhibition [2] 22% | inhibition [3] 4% | outcome [5] | outcome [6] | outcome [7] | outcome [8]
active: growth inhibition [4] 100%

O=c1cc(NCCCNCc2cccc(I)c2)[nH]c2ccccc12
inactive: growth inhibition [1] 9% | inhibition [2] 10% | inhibition [3] -1% | outcome [5] | outcome [6] | outcome [7] | outcome [8]
active: growth inhibition [4] 90%

COc1ccccc1CCNc1nccc(N[C@@H](Cc2ccccc2)C(=O)NCc2cccs2)n1
inactive: inhibition [2] 34% | inhibition [3] 3% | outcome [5] | outcome [6] | outcome [7] | outcome [8]
active: growth inhibition [1] 79% | growth inhibition [4] 90%

COc1ccc(NC(=O)[C@H](CC(C)C)Nc2cc(C)nc(NCC3CCCCC3)n2)cc1
active: growth inhibition [1] 92% | growth inhibition [4] 101%
inactive: inhibition [2] 7% | inhibition [3] 2% | outcome [5] | outcome [6] | outcome [7] | outcome [8]
